Data: PubChem BioAssay (NCI)
This is part of a sample that, as a whole, favours compounds with a hit. Of some 83,000 tested, about 20% had one in any assay.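 Cell lines were cultured in 96-well plates, exposed to a single compound concentration, and assessed for percent growth 48 hours later.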 Activity calls are given as the source filed them. The calls were made as follows: active = growth percent below 10; inactive = the rest.

What was measured:
Experiment in all cases: NCI-60 one-dose screen, 48 h (100 = growth as untreated, 0 = no growth, -100 = all killed)
Conditions in all cases: 10 µM unless noted
NCI-H23 lung = tested on: NCI-H23 lung
NCI-H226 lung = tested on: NCI-H226 lung
NCI-H322M lung = tested on: NCI-H322M lung
HOP-62 NSCLC = tested on: HOP-62 NSCLC
NCI-H460 lung = tested on: NCI-H460 lung
HOP-92 NSCLC = tested on: HOP-92 NSCLC
A549/ATCC NSCLC = tested on: A549/ATCC NSCLC
786-0 renal = tested on: 786-0 renal
COLO 205 colon = tested on: COLO 205 colon
DU-145 prostate = tested on: DU-145 prostate
K-562 leukemia = tested on: K-562 leukemia
MALME-3M melanoma = tested on: MALME-3M melanoma
MDA-MB-231 breast = tested on: MDA-MB-231 breast
RXF 393 renal = tested on: RXF 393 renal
SF-268 CNS = tested on: SF-268 CNS
SF-295 CNS = tested on: SF-295 CNS
SF-539 CNS = tested on: SF-539 CNS
UACC-257 melanoma = tested on: UACC-257 melanoma
M14 melanoma = tested on: M14 melanoma
NCI-H522 lung = tested on: NCI-H522 lung

Measured: growth

NC1CCN(c2nc(Nc3cccc(C(F)(F)F)c3)c3c(=O)[nH]ccc3n2)CC1
active: NCI-H23 lung -58.9% | NCI-H226 lung -62.5% | NCI-H322M lung -12.7% | HOP-62 NSCLC -58.8% | NCI-H460 lung -59.1% | HOP-92 NSCLC -61.5% | A549/ATCC NSCLC -52.2% | 786-0 renal -97.7% | COLO 205 colon -61.1% | DU-145 prostate 7.32% | K-562 leukemia -48.7% | MALME-3M melanoma -64.1% | MDA-MB-231 breast -62% | RXF 393 renal -93.6% | SF-268 CNS -46.2% | SF-295 CNS -56.7% | SF-539 CNS -96.5% | UACC-257 melanoma -74.6% | M14 melanoma -95.2%

CCOc1cccc(NC2=C(Br)C(=O)C(C)=C(C)C2=O)c1
inactive: NCI-H23 lung 67.5% | NCI-H226 lung 72% | NCI-H322M lung 96.2% | HOP-62 NSCLC 83.6% | NCI-H460 lung 100% | A549/ATCC NSCLC 103% | 786-0 renal 104% | COLO 205 colon 123% | DU-145 prostate 104% | MALME-3M melanoma 91.4% | MDA-MB-231 breast 34.3% | RXF 393 renal 113% | SF-268 CNS 94.1% | SF-295 CNS 101% | SF-539 CNS 94.9% | UACC-257 melanoma 68% | M14 melanoma 87.1%
active: HOP-92 NSCLC -8.14% | K-562 leukemia 0.431%

O=C1c2cccc3cccc(c23)C(=O)N1Nc1nc(N2CCOCC2)nc(N2CCN(c3ccccc3)CC2)n1
active: HOP-92 NSCLC 7.52% | COLO 205 colon 3.51%
inactive: NCI-H23 lung 64% | NCI-H226 lung 57.5% | NCI-H322M lung 65.5% | HOP-62 NSCLC 46.3% | NCI-H460 lung 28.8% | A549/ATCC NSCLC 53.1% | 786-0 renal 65.6% | DU-145 prostate 55% | K-562 leukemia 18.4% | MALME-3M melanoma 21.7% | MDA-MB-231 breast 56.3% | RXF 393 renal 30.9% | SF-268 CNS 53.8% | SF-295 CNS 20.6% | SF-539 CNS 50.2% | UACC-257 melanoma 71.8% | M14 melanoma 19.4%

Cc1cc(O)c(C2=NN(c3ccc(S(N)(=O)=O)cc3)C(c3ccccc3O)C2)cc1Cl (stereo not drawn)
active: NCI-H23 lung -19.9% | NCI-H226 lung 0.355% | HOP-62 NSCLC -3.51% | NCI-H460 lung -47.9% | HOP-92 NSCLC 5.49% | A549/ATCC NSCLC 3.15% | 786-0 renal -55.7% | COLO 205 colon -94.4% | DU-145 prostate 1.2% | K-562 leukemia -36.6% | MDA-MB-231 breast 4.16% | RXF 393 renal -10.3% | SF-539 CNS -21.2% | M14 melanoma -68.5%
inactive: NCI-H322M lung 46.8% | MALME-3M melanoma 21.8% | SF-268 CNS 10.8% | SF-295 CNS 58.5% | UACC-257 melanoma 66.5%

CCc1ccc2nc(NC(=O)Cc3csc(NC(=O)c4ccco4)n3)sc2c1
inactive: NCI-H23 lung 85.1% | NCI-H226 lung 72.6% | NCI-H322M lung 81.5% | HOP-62 NSCLC 86.3% | NCI-H460 lung 79% | A549/ATCC NSCLC 91.3% | 786-0 renal 71.6% | COLO 205 colon 107% | DU-145 prostate 67% | K-562 leukemia 64.5% | MALME-3M melanoma 59.6% | MDA-MB-231 breast 67.9% | RXF 393 renal 73.1% | SF-268 CNS 43.3% | SF-295 CNS 77.6% | SF-539 CNS 34.8% | UACC-257 melanoma 101% | M14 melanoma 96.7%
active: HOP-92 NSCLC -17.9%

O=[N+]([O-])c1ccccc1NCSc1ccc(Cl)cc1
inactive: NCI-H23 lung 91.2% | NCI-H226 lung 91% | NCI-H322M lung 98.1% | HOP-62 NSCLC 124% | NCI-H460 lung 95.8% | HOP-92 NSCLC 78.3% | A549/ATCC NSCLC 91.3% | 786-0 renal 87.6% | COLO 205 colon 116% | DU-145 prostate 102% | K-562 leukemia 93.1% | MALME-3M melanoma 87.5% | MDA-MB-231 breast 90% | RXF 393 renal 88.9% | SF-268 CNS 84.2% | SF-295 CNS 77.4% | SF-539 CNS 107% | UACC-257 melanoma 95.8% | M14 melanoma 102%

Cc1ncc(C(=O)Nc2ccc(CN3CCN(C)CC3)c(C(F)(F)F)c2)cc1C#Cc1ccc(N)nc1
active: NCI-H23 lung 3.94% | NCI-H226 lung -3.96% | NCI-H460 lung -60.3% | HOP-92 NSCLC -15.9% | 786-0 renal -48.8% | COLO 205 colon 5.35% | K-562 leukemia 5.34% | MALME-3M melanoma -88.9% | MDA-MB-231 breast -64.3% | RXF 393 renal -60.2% | SF-268 CNS -11.9% | SF-539 CNS -39.3% | UACC-257 melanoma 0.961% | M14 melanoma -56.8%
inactive: NCI-H322M lung 20.1% | HOP-62 NSCLC 18.7% | A549/ATCC NSCLC 11.3% | DU-145 prostate 18.1% | SF-295 CNS 18.5%

Cc1ccc(C2CC(c3ccc(Nc4ccnc5cc(Cl)ccc45)cc3)=NN2C=O)cc1 (stereo not drawn)
inactive: NCI-H23 lung 60.3% | NCI-H226 lung 85.1% | NCI-H322M lung 87.8% | HOP-62 NSCLC 72.5% | NCI-H460 lung 69.8% | HOP-92 NSCLC 61.5% | A549/ATCC NSCLC 50.2% | 786-0 renal 64% | COLO 205 colon 64.9% | DU-145 prostate 68.4% | K-562 leukemia 16.2% | MALME-3M melanoma 46.5% | MDA-MB-231 breast 66.2% | RXF 393 renal 61.7% | SF-268 CNS 48.5% | SF-295 CNS 31.2% | SF-539 CNS 91% | UACC-257 melanoma 79.8% | M14 melanoma 45.8%

O=C(/C=C/c1cccc2ccccc12)c1ccc(NC(=O)c2ccccc2CN2C(=O)c3ccccc3C2=O)cc1
inactive: NCI-H23 lung 67.3% | NCI-H226 lung 93.4% | NCI-H322M lung 79.7% | HOP-62 NSCLC 94.2% | HOP-92 NSCLC 80.2% | NCI-H522 lung 68.4% | A549/ATCC NSCLC 78.6% | 786-0 renal 97% | COLO 205 colon 101% | DU-145 prostate 42.7% | K-562 leukemia 20.2% | MALME-3M melanoma 79.6% | MDA-MB-231 breast 58.4% | RXF 393 renal 91.5% | SF-268 CNS 75.4% | SF-295 CNS 96.4% | SF-539 CNS 90.2% | UACC-257 melanoma 88% | M14 melanoma 72.8%

Oc1ccc(-c2nc3ccc4[nH]ncc4c3c3c2CCCC3)c2cccnc12
active: NCI-H23 lung -7.85% | NCI-H226 lung -2.05% | HOP-62 NSCLC 5.46% | NCI-H460 lung -21.7% | HOP-92 NSCLC -16.7% | A549/ATCC NSCLC -34% | 786-0 renal 2.06% | COLO 205 colon -11.6% | K-562 leukemia 7.23% | MALME-3M melanoma -3.69% | RXF 393 renal -9.52% | SF-268 CNS 0.245% | SF-295 CNS -4.23% | SF-539 CNS -1.03% | UACC-257 melanoma -20.4% | M14 melanoma 3.35%
inactive: NCI-H322M lung 11.3% | DU-145 prostate 11.6% | MDA-MB-231 breast 18.8%

CCOC(=O)c1cn2ncnc(Oc3ccc(NC(=O)NCCN4CCOCC4)c(Cl)c3)c2c1C
inactive: NCI-H23 lung 99.6% | NCI-H226 lung 92.9% | NCI-H322M lung 88.7% | HOP-62 NSCLC 87.1% | NCI-H460 lung 100% | HOP-92 NSCLC 91.7% | A549/ATCC NSCLC 99.2% | 786-0 renal 102% | COLO 205 colon 100% | DU-145 prostate 109% | K-562 leukemia 98.3% | MALME-3M melanoma 91.5% | MDA-MB-231 breast 100% | RXF 393 renal 94.2% | SF-268 CNS 94.9% | SF-295 CNS 98.4% | SF-539 CNS 95.6% | UACC-257 melanoma 95.8% | M14 melanoma 91.3%

[O-][n+]1c2ccccc2[n+]([O-])c2c3ccccc3[nH]c21
inactive: NCI-H23 lung 71.5% | NCI-H322M lung 66.9% | HOP-62 NSCLC 26.2% | HOP-92 NSCLC 66.5% | A549/ATCC NSCLC 30.6% | 786-0 renal 71% | COLO 205 colon 69.8% | DU-145 prostate 72.6% | K-562 leukemia 87.7% | MALME-3M melanoma 110% | MDA-MB-231 breast 75.9% | RXF 393 renal 99.6% | SF-268 CNS 109% | SF-295 CNS 69.7% | SF-539 CNS 91.4% | M14 melanoma 98.5%
active: NCI-H226 lung -0.987% | NCI-H460 lung 5.29% | UACC-257 melanoma -31.3%
